# From article PMC5540273 (PLoS ONE, 2017)
# How the values were obtained:
# Settings in all cases: concentration: 1 μM, replicates: in singlicate; n = 1
# CSNK1G1 = tested on: CSNK1G1
# CSNK1G2 = tested on: CSNK1G2
# CSNK1G3 = tested on: CSNK1G3
# CSNK2A1 = tested on: CSNK2A1
# CSNK2A2 = tested on: CSNK2A2
# CTK = tested on: T1, CTK
# T1 construct: gene MATK
# DAPK1 = tested on: DAPK1
# DAPK2 = tested on: DAPK2
# DAPK3 = tested on: DAPK3
# DCAMKL1 = tested on: T2, DCAMKL1
# T2 construct: gene DCLK1
# DCAMKL2 = tested on: T3, DCAMKL2
# T3 construct: gene DCLK2
# DCAMKL3 = tested on: T4, DCAMKL3
# T4 construct: gene DCLK3
# DDR1 = tested on: DDR1
# DDR2 = tested on: DDR2
# DLK = tested on: T5, DLK
# T5 construct: gene MAP3K12
# DMPK2 = tested on: T6, DMPK2
# T6 construct: gene CDC42BPG
# DMPK = tested on: DMPK
# DRAK1 = tested on: T7, DRAK1
# T7 construct: gene STK17A
# DRAK2 = tested on: T8, DRAK2
# T8 construct: gene STK17B
# DYRK1A = tested on: DYRK1A
# 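Note: KINOMEscan kinase panel screen.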
Compound,%Inh (CSNK1G1),%Inh (CSNK1G2),%Inh (CSNK1G3),%Inh (CSNK2A1),%Inh (CSNK2A2),%Inh (CTK),%Inh (DAPK1),%Inh (DAPK2),%Inh (DAPK3),%Inh (DCAMKL1),%Inh (DCAMKL2),%Inh (DCAMKL3),%Inh (DDR1),%Inh (DDR2),%Inh (DLK),%Inh (DMPK2),%Inh (DMPK),%Inh (DRAK1),%Inh (DRAK2),%Inh (DYRK1A)
CSc1ccc(NC2=C(c3ccc(Cl)cc3)C(=O)NC2=O)cc1 [SB-317658],0%,15%,0%,0%,25%,19%,0%,0%,0%,0%,2%,12%,0%,5%,0%,10%,8%,12%,0%,1%
Cc1ccc(NC(=O)c2cccc(N3CCCCC3)c2)cc1-c1ccc(C(=O)NCC2CC2)cc1 [GSK1917008],8%,0%,24%,29%,10%,17%,0%,0%,29%,16%,19%,0%,100%,64%,8%,100%,3%,0%,9%,27%
Fc1cc(Cl)ccc1Nc1ccnc2cc(-c3ccc(CN4CCOCC4)o3)ccc12 [GW560109],7%,0%,7%,0%,86%,28%,0%,0%,10%,12%,0%,0%,97.9%,60%,28%,0%,16%,0%,0%,11%
